# In PubChem BioAssay:
# Experiment: small-molecule binders of probe aLefty1, primary screen, biochemical, small-molecule microarray, 635/667 nm fluorescence (AID 1153);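 note: score merges spot fluorescence with signal-to-noise ratio from the scanned slide images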
# Settings: higher = more signal
row,Compound,composite z-score
1,CC(C)C(=C=CC[C@H](O)c1ccccc1OCCO)C[C@H](O)COCc1ccccc1,-0.174
2,CC(C)NC(=O)[C@@]1(c2ccc([N+](=O)[O-])cc2)CC(=O)N(CC23CC4CC(CC(C4)C2)C3)[C@@H]1c1ccc(CO)cc1,1.56
3,CC(C)=C1C(=O)C(c2ccccc2)=C2CN3C(=O)N(CCc4ccccc4)C(=O)[C@]3(C)[C@H]21,0.298
4,[N-]=[N+]=Nc1ccccc1[C@H]1OC(c2ccc(OCCCO)cc2)=N[C@@]1(Cc1ccccc1)C(=O)NCC(O)CO (some centres undefined),0.425
5,COCCCNC(=O)[C@@]1(CCS(=O)(=O)c2ccccc2)COC(c2ccc(OCCCO)cc2)=N1,0.87
6,CC(C)(C)N1CC=CC23O[C@@H]4C=CCOC(=O)[C@@H]4[C@H]2C(=O)N(CCO)[C@@H]3C1=O (some centres undefined),-0.0967
7,CN(C)CCCCNC(=O)[C@H]1C[C@H]2C(=O)NCC(=O)N2[C@H]1c1ccc(O)cc1,-0.417
8,CC(C)C(O)C1C=CC2C(=O)NC(=O)C2N1Nc1ccccn1 (centres undefined),0.134
9,O=C1C2C=CC(C(O)c3ccc([N+](=O)[O-])cc3)N(Nc3ccccc3F)C2C(=O)N1c1ccccc1 (centres undefined),0.0625
10,CN(C)CCCC[C@@H]1NC(=O)[C@@H]2C[C@H](C(=O)NCCCCCN)[C@H](c3cccc(OCCO)c3)N2C1=O,0.25
11,CC1CC/C=C\[C@H]2OC34C=CCN(Cc5ccccc5)C(=O)[C@H]3N(CCCCCCO)C(=O)[C@@H]4C2C(=O)O1 (some centres undefined),0.0249
12,C=CCC(OC(C)=O)[C@@H]1[C@@H](N(Cc2cccc3ccccc23)C(=O)c2ccc(-c3ccccc3)cc2)c2cc(OCCCO)ccc2N1C(=O)Cc1ccc2ccccc2c1 (some centres undefined),-0.0164
13,CC(C)NC(=O)[C@@]1(C)c2ccccc2C(=O)N(Cc2ccccc2)[C@H]1c1ccc(CO)cc1,-0.0796
14,COC(=O)[C@@]1(Cc2ccccc2)[C@H]2c3cc(C(=O)N4CCCC4)n(Cc4ccc(OC)c(OC)c4)c3C[C@H]2CN1C(=O)c1ccccc1,0.347
15,O=C1C[C@@](C(=O)NCc2ccccc2)(c2ccc([N+](=O)[O-])cc2)[C@@H](c2ccc(CO)cc2)N1C1CCCCC1,0.857
16,[N-]=[N+]=Nc1ccccc1[C@@H]1OC(c2ccc(OCCCO)cc2)=N[C@]1(CCS(=O)(=O)c1ccccc1)C(=O)NCC(O)CO (some centres undefined),0.165
17,CCOC(=O)C[C@H]1[C@H](OC(=O)c2ccccc2-c2ccccc2)[C@@H](NC(=O)c2ccc3ccccc3c2)c2cc(OCCCO)ccc2N1C(=O)Cc1ccc(OC)cc1,-0.241
18,CCOC(=O)C[C@H]1[C@H](OC(=O)Cc2ccc3c(c2)OCO3)[C@@H](NC(=O)Cc2ccc(OC)cc2)c2cc(OCCCO)ccc2N1C(=O)Cc1ccc(OC)cc1,-0.15
19,Cc1ccc(C(C)CC(O)C2C=CC3C(=O)N(C)C(=O)C3N2Nc2ccccc2)o1 (centres undefined),0.356
20,Cc1ccc(S[C@]2(C(=O)NCC(F)(F)F)CC(=O)N(Cc3ccccc3C(F)(F)F)[C@@H]2c2ccc(CO)cc2)cc1,0.007
21,COC(=O)[C@]1(Cc2ccccc2)N=C(c2ccc(OCCCO)cc2)O[C@@H]1c1ccccc1CN=[N+]=[N-],0.25
22,COC(=O)C(CC#Cc1ccc2c(c1)[C@]1(C(=O)N2)[C@H](c2ccc(OCCO)cc2)N2[C@H](c3ccccc3)[C@H](c3ccccc3)OC(=O)[C@H]2[C@@H]1C(=O)N1CCCCCCC1)C(=O)OC,2.67
23,C[C@]1(C(=O)O)c2ccccc2C(=O)N(Cc2cc(F)cc(C(F)(F)F)c2)[C@H]1c1ccc(CO)cc1,-0.261
24,O=C(NC1CC1)[C@@H]1c2ccccc2C(=O)N(CC23CC4CC(CC(C4)C2)C3)[C@H]1c1ccc(CO)cc1,0.284
25,COC(=O)[C@@]1(Cc2ccc(OC)cc2)[C@H]2c3cc(C(=O)N4CCCC4)n(CCn4cc([N+](=O)[O-])nc4C)c3C[C@H]2CN1C(=O)c1ccccc1,2.16
26,CC1CC/C=C\[C@H]2OC34C=CCN(c5ccc6ccccc6c5)C(=O)[C@H]3N(C(C)CO)C(=O)[C@@H]4C2C(=O)O1 (some centres undefined),-0.0933
27,O=C1C[C@]2(c3ccc([N+](=O)[O-])cc3)C(=O)N(C3CC3)c3cc(CO)ccc3[C@H]2N1C1CCCCC1,0.91
28,CCN(CC)c1ccc(N2CC=CC34O[C@@H]5C=CCCOC(=O)C5[C@H]3C(=O)N(C(C)CO)[C@@H]4C2=O)cc1 (some centres undefined),0.138
29,COC(=O)[C@@]1(Cc2ccccc2)[C@H]2c3cc(C(=O)N(C)C)n(CCO)c3C[C@H]2CN1C(=O)c1ccccc1,0.188
